Experimental data reported in the supplement of paper PMC6555819.

How the values were obtained:
Test in all cases: PBM binding z-score (relative to random genomic background probes); higher = stronger binding; sequences stand for … in GC…GCGATTGACAGCGTAGAATGAAGG
[1] = test system: RARb homodimer (NR concentration 270 nM)
In short: (§1)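 Custom Agilent 4×180K protein-binding microarrays carried double-stranded probes. Their 34-nt variable regions held direct-repeat seeds, single-nucleotide variants, half-site ablations and random human genomic background sequences. Arrays were incubated 1 h with ligand-free nuclear receptor dimers in PBS pH 7.4, 2% milk, 0.02% Triton X-100, 1 mM DTT, 0.2 mg/mL BSA and 0.4 mg/ml salmon testes DNA. Antibodies against each partner (one per run) detected binding, and scanned fluorescence was regression-normalized. Binding z-scores use random background probes as reference.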

[2] = test system: RARg:RXRa (NR concentration 270 nM, RXRa partner concentration 90 nM)
In short: as §1

[3] = test system: RARg homodimer (NR concentration 270 nM)
In short: as §1

[4] = test system: RXRa DBDmut IVT, anti-RXR (DBD mutation: RXRa K156A/R161A, NR concentration 90 nM)
In short: as §1

[5] = test system: RXRa homodimer (NR concentration 180 nM)
In short: as §1

[6] = test system: THRa:RXRa (NR concentration 90 nM, RXRa partner concentration 90 nM)
In short: as §1

[7] = test system: THRa homodimer (NR concentration 90 nM)
In short: as §1

[8] = test system: VDR homodimer (NR concentration 270 nM)
In short: as §1

Sequence	PBM binding z-score [1]	PBM binding z-score [2]	PBM binding z-score [3]	PBM binding z-score [4]	PBM binding z-score [5]	PBM binding z-score [6]	PBM binding z-score [7]	PBM binding z-score [8]
CCTATTATTTGACCATAAGGGCAACCGAAGCTCG	2.16	1.05	1.21	1.06	0.762	1.83	2.31	2.19
CTCGAAAGGTTGGTTGAGGTGAGTATACGGATAA	1.12	0.599	0.684	0.251	0.502	4.42	1.82	0.513
AGAATGAGGTTCCCAAAGATCAGGGAAACGCTTG	-0.864	0.141	0.123	-0.649	0.474	0.218	-0.623	-0.39
CCTACTGGGCCATTCAGGGGTCATTGATCATATG	3.95	4.69	3	0.56	5.5	3.31	0.962	4.05
TCTTGTAGATCATCAGGTTAAGAAAGCTGGCCAA	0.398	0.0917	-0.23	0.859	0.451	0.929	0.613	0.0246
CGAACTAGGTCAGAACAGGACAGTCAAGGATGAT	2.26	2.65	3.09	0.873	1.35	3.42	0.288	0.29
CAGCCCAGGTCAGGGCCAGTATAGGAGGAACGTT	2.54	3.15	3.67	-0.41	2.25	2.73	1.48	0.168
GATACAGGGTCAGCTAGAGGCCAGAGTTTGGAAA	3.66	6.53	4.92	1.38	4.29	3.04	0.526	1.17
GCATATAGGTGATACAAGGTGAAAGTCCGATTGT	0.997	0.873	0.702	0.341	0.856	4.24	0.943	0.0464
CAAACTAGGCCAAAGGTCAAAGTCGAGCCAACCA	4.89	6.83	5.59	1.38	7.49	3.93	0.417	1.61
CCTTACTGGTCAAGGTTATAGCACGGGTGGTACG	1.78	1.43	1.55	-0.171	1.37	1.52	1.09	0.749
CTTCGGAGGACAGAAGGTCAGAGCTGTCCGCTTT	3.32	3.58	3.53	-0.00556	2.14	2.31	-0.137	-0.0466
CGTCCAAGGTCAATGCTAGGTCAGTGTAAGCATT	5.02	7.55	7	3.74	5.35	4.48	2.75	3.52
TCTAGCAGGCCAAAGGGTCACTCAAGAGGTACGG	4.55	4.65	4.35	0.568	4.24	2.51	-0.172	1.2
ATCGAAATGTCGAGGTGAGTATAGAGAAAGGGAA	-0.158	0.381	0.595	-0.737	0.198	1.24	0.217	-0.583
CGAACTAGGTCAGAACAGGACAGTGTAGGATGAT	2.16	2.56	3.47	0.551	1.28	3.47	0.227	0.291
TCTAGTTTGTCAAAGGTCACACACTCGAAATGCG	4.86	6.06	5.71	2.14	6.98	4.07	1.98	2.58

Sequence	PBM binding z-score [1]	PBM binding z-score [2]	PBM binding z-score [3]	PBM binding z-score [4]	PBM binding z-score [5]	PBM binding z-score [6]	PBM binding z-score [7]	PBM binding z-score [8]
CCTGCTAGGTCATGGTCAGCTATTCTACAGTATG	3.14	3.88	4.48	2.05	2.65	2.93	1.28	0.248
CCAAACAGGTGAAAGGTAACTCAGTCTGGTACGC	0.802	1.11	0.696	0.223	1.99	0.954	0.0389	0.206
GCGACTGGGGCAAAGCAAGTTACCATAAGGTTGG	0.158	0.0953	0.244	-0.247	0.26	0.526	-0.346	-0.341
GCAGACAGGTGAAACGCAGCTAACTCAGGGTGGC	-0.474	-0.209	-0.0146	-0.543	-0.0388	-0.192	-0.872	-1.11
AGAATGAGGTTATAAGTAGATCAGGGAAGAAAGT	0.89	1.35	0.794	1.41	2.12	2.1	0.689	1.09
CCTACTGGGACAAAAAGGTCATTGATGCCGATAA	4.37	4.68	4.48	1.21	5.22	3.31	0.878	3.69
AGAATGAGGTTATACGGAGATCAGGGAAGAAAGT	1	1.95	1.1	1.68	2.26	2.33	0.836	0.95
CGTCCATGGTCAAGGTCAGTGAAAGAGACTCGAA	3.21	3.15	3.78	0.79	2.4	2.84	1.79	1.02
CAAACTAGGTCACCGGAAGGACAAAGTCCGCATG	4.21	6.38	6.15	1.54	3.82	3.81	2.12	1.38
CCGACTGGGGCATGAGGTTACCATAAGCCAGCCC	1.43	1.29	0.922	-0.569	1.25	1.89	0.853	-0.0736
ACTATTAGTTGAGACTAGGGCAACCGATAGGTTG	0.465	0.376	0.586	-0.0472	0.0824	1.25	-0.533	-0.353
ACTAGTTGGTCAGCCGAGGTCACACACAATTCGG	4.36	4.25	4.08	0.998	4.34	5	4.33	4.04
CAAACTAGGTCAAAGATCAAAGTCGAGCCAACCA	2.5	4.93	4.62	1.97	5.28	2.9	0.494	0.479
CGAACGAGGGGATGAGTTGATAGCAAATGCCGAT	-0.429	-0.0531	0.201	0.534	0.0402	-0.246	-0.206	0.579
TCTATAAGTTGAAGGGCAACCGACGAGTCCGTTT	1.49	0.829	1.07	1.59	1.01	0.466	0.137	1.57
CCGAGAAGGTTATGGGGCATTCAGGCAACGGTGA	1.61	1.84	1.38	0.364	2.23	1.3	0.0713	0.22
TCTTGTAGATCAAGAGAGGTTAAGAAAGTGCGCT	0.846	0.415	0.178	0.14	1.21	2.27	-0.932	0.194
